The record followed here is PubChem BioAssay (NCATS).

Results filed as inconclusive are left out. Values without a mark were called inactive. Activity calls are given as the source filed them. The call rests on the fitted dose curve; in most records, active means well fitted curve in the direction sought with a large enough effect; inconclusive means small, poorly fitted or top-dose-only effect, or another doubt; inactive means no such curve, though single readings can be large; an effect the other way counts as inactive or inconclusive.
Potency means the concentration at half of the fitted maximal effect.

A short description of one assay: qHTS of pediatric cancer cell lines to identify multiple opportunities for drug repurposing: Confirmatory screen for LAN-5 cells (AID 1347113). Further: nearly all actives have a fitted effect of over 65% in size. On activity change, negative = cytotoxicity: on the % scale 0 is the no-effect control and ±100 the full control effect. The following applies: LAN-5 neuroblastoma cell viability; series mostly up to 45.9 µM; activity change, negative = cytotoxicity: at the top concentration. Summed up:
(§1)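 Cells (500-1,000/well) in growth media were settled 5 h at 37 degrees C, then given compounds for 48 h. Viability was read as CellTiter-Glo luminescence. Primary runs used MIPE at 11 points (0.78 nM-46 µM) and NPC at 8 points (0.59 nM-46 µM); follow-ups used 11 points.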
As to `CN/C(=C\[N+](=O)[O-])NCCSCc1ccc(CN(C)C)o1`, the result was inactive.
As to `C[n+]1cc2c3c(ccc2c2ccc4cc5c(cc4c21)OCO5)OCO3`, the Potency was 0.811 µM (active).
In the case of `C[C@]12C=CC(=O)C=C1CC[C@H]1[C@@H]3C[C@@H](O)[C@](O)(C(=O)CO)[C@@]3(C)C[C@H](O)[C@@]12F`, the Potency was 9.27 µM (active).
On to `Nc1nc(N)c2nc(-c3ccccc3)c(N)nc2n1`, for which the “activity change, negative = cytotoxicity” value is 1.68%.
The same measure, in the same setting: for `C[C@]12CC[C@@H]3c4ccc(O)cc4C[C@@H](CCCCCCCCCS(=O)CCCC(F)(F)C(F)(F)F)[C@H]3[C@@H]1CC[C@@H]2O` (stereo partly specified) the value was 5.56%.

A short description of another assay: qHTS of pediatric cancer cell lines to identify multiple opportunities for drug repurposing: Confirmatory screen for DAOY cells (AID 1347114). Further: nearly all actives have a fitted effect of over 65% in size. On activity change, negative = cytotoxic: on the % scale 0 is the no-effect control and ±100 the full control effect. The following applies: DAOY medulloblastoma cells viability, cytotoxicity qHTS; series mostly up to 45.9 µM; activity change, negative = cytotoxic: at the top concentration. Summed up: (§2)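 Viability measured as metabolically active cells via CellTiter-Glo luminescence following 48 hours of compound exposure, 11-point dilutions in confirmatory testing. 500-1,000 cells/well plated 5 hours before dosing; controls were DMSO and 2.3 µM bortezomib.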
On the technique in general: Quantitative high-throughput screening tests each substance at several concentrations.
Consider `CN/C(=C\[N+](=O)[O-])NCCSCc1ccc(CN(C)C)o1`, for which the “activity change, negative = cytotoxic” value is -3.71%.
Take `C[n+]1cc2c3c(ccc2c2ccc4cc5c(cc4c21)OCO5)OCO3`: the Potency is 2.29 µM (active).
`C[C@]12C=CC(=O)C=C1CC[C@H]1[C@@H]3C[C@@H](O)[C@](O)(C(=O)CO)[C@@]3(C)C[C@H](O)[C@@]12F`: the “activity change, negative = cytotoxic” value is -1.58%.
For `C[C@]12CC[C@@H]3c4ccc(O)cc4C[C@@H](CCCCCCCCCS(=O)CCCC(F)(F)C(F)(F)F)[C@H]3[C@@H]1CC[C@@H]2O` (stereo partly specified), the “activity change, negative = cytotoxic” value is -25.9%.

The next assay in a line: qHTS of pediatric cancer cell lines to identify multiple opportunities for drug repurposing: Confirmatory screen for NB-EBc1 cells (AID 1347115).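 Further: cells exposed to compound for 48 h before the viability read; nearly all actives have a fitted effect of over 45% in size.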 On activity change, negative = cytotoxic: on the % scale 0 is the no-effect control and ±100 the full control effect. The following applies: NB-EBc1 neuroblastoma cells, viability (cytotoxicity); series mostly up to 45.9 µM; activity change, negative = cytotoxic: at the top concentration. Summed up: as §1
Take `CN1C[C@H](C(=O)N[C@]2(C)O[C@@]3(O)[C@@H]4CCCN4C(=O)[C@H](Cc4ccccc4)N3C2=O)C[C@@H]2c3cccc4[nH]cc(c34)C[C@H]21`: the “activity change, negative = cytotoxic” value was -7.25%.
Still for that read-out and setting: the figure for `NCCCNCCSP(=O)(O)O` is 10.1% [at 9.58 µM].
Turning to `C[n+]1cc2c3c(ccc2c2ccc4cc5c(cc4c21)OCO5)OCO3`, the Potency is 3.23 µM (active).
As for `C[C@]12C=CC(=O)C=C1CC[C@H]1[C@@H]3C[C@@H](O)[C@](O)(C(=O)CO)[C@@]3(C)C[C@H](O)[C@@]12F`, the “activity change, negative = cytotoxic” value was -39.3%.
Still for that read-out and setting: for `C[C@]12CC[C@@H]3c4ccc(O)cc4C[C@@H](CCCCCCCCCS(=O)CCCC(F)(F)C(F)(F)F)[C@H]3[C@@H]1CC[C@@H]2O` (stereo partly specified) the value was -7.47%.

The next assay can be described thus: qHTS of pediatric cancer cell lines to identify multiple opportunities for drug repurposing: Confirmatory screen for SJ-GBM2 cells (AID 1347116). Further: nearly all actives have a fitted effect of over 60% in size.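 On activity change, negative = cytotoxic: plate controls were DMSO for no effect and bortezomib for full effect.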 The following applies: SJ-GBM2 glioblastoma cells, viability; series mostly up to 45.9 µM; activity change, negative = cytotoxic: at the top concentration. Summed up:
as §2
As to `CN/C(=C\[N+](=O)[O-])NCCSCc1ccc(CN(C)C)o1`, the “activity change, negative = cytotoxic” value is 11.3%.
As to `NCCCNCCSP(=O)(O)O`, the Potency is 0.215 µM (active).
On the same count and under the same terms, the figure for `C[n+]1cc2c3c(ccc2c2ccc4cc5c(cc4c21)OCO5)OCO3` is 3.62 µM (active); for `Nc1nc(N)c2nc(-c3ccccc3)c(N)nc2n1` it is 9.27 µM (active).
For the molecule `C[C@]12CC[C@@H]3c4ccc(O)cc4C[C@@H](CCCCCCCCCS(=O)CCCC(F)(F)C(F)(F)F)[C@H]3[C@@H]1CC[C@@H]2O` (stereo partly specified), the “activity change, negative = cytotoxic” value is -1.13%.

The next assay can be described thus: qHTS of pediatric cancer cell lines to identify multiple opportunities for drug repurposing: Confirmatory screen for BT-37 cells (AID 1347117). Further: nearly all actives have a fitted effect of over 55% in size.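 On activity change, negative = cytotoxic: plate controls were DMSO for no effect and bortezomib for full effect.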 The following applies: BT-37 pediatric cancer cells, viability; series mostly up to 45.9 µM; activity change, negative = cytotoxic: at the top concentration. An outline of the steps: as §1
Turning to `CN/C(=C\[N+](=O)[O-])NCCSCc1ccc(CN(C)C)o1`, the “activity change, negative = cytotoxic” value is 1.85%.
With `CN1C[C@H](C(=O)N[C@]2(C)O[C@@]3(O)[C@@H]4CCCN4C(=O)[C@H](Cc4ccccc4)N3C2=O)C[C@@H]2c3cccc4[nH]cc(c34)C[C@H]21`, the “activity change, negative = cytotoxic” value was -27.9%.
Regarding `NCCCNCCSP(=O)(O)O`, the activity change, negative = cytotoxic is 0.812% [at 9.58 µM].
On to `C[n+]1cc2c3c(ccc2c2ccc4cc5c(cc4c21)OCO5)OCO3`, for which the Potency is 1.44 µM (active).
As to `C[C@]12C=CC(=O)C=C1CC[C@H]1[C@@H]3C[C@@H](O)[C@](O)(C(=O)CO)[C@@]3(C)C[C@H](O)[C@@]12F`, the Potency is 9.27 µM (active).
As to `C[C@]12CC[C@@H]3c4ccc(O)cc4C[C@@H](CCCCCCCCCS(=O)CCCC(F)(F)C(F)(F)F)[C@H]3[C@@H]1CC[C@@H]2O` (stereo partly specified), the “activity change, negative = cytotoxic” value was -15.7%.

Another assay is described as follows: qHTS of pediatric cancer cell lines to identify multiple opportunities for drug repurposing: Confirmatory screen for TC32 cells (AID 1347118).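 Further: cells exposed to compound for 48 h before the read; nearly all actives have a fitted effect of over 65% in size.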 The following applies: TC32 Ewing sarcoma cells viability qHTS. Summed up: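 qHTS, TC32, 48 h drug treatment, CellTiter-Glo luminescence as a proxy for metabolically active cells; primary top concentration 46 µM (MIPE 11-pt, NPC 8-pt); confirmatory 11-pt.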
In the case of `CN/C(=C\[N+](=O)[O-])NCCSCc1ccc(CN(C)C)o1`, the Potency is 10.4 µM (active).
On the same count and under the same terms, the figure for `C[n+]1cc2c3c(ccc2c2ccc4cc5c(cc4c21)OCO5)OCO3` is 1.15 µM (active).
The same measure, in the same setting: for `C[C@]12C=CC(=O)C=C1CC[C@H]1[C@@H]3C[C@@H](O)[C@](O)(C(=O)CO)[C@@]3(C)C[C@H](O)[C@@]12F` the value was 6.57 µM (active); for `Nc1nc(N)c2nc(-c3ccccc3)c(N)nc2n1`, 3.69 µM (active).
On the same count and under the same terms, the figure for `C[C@]12CC[C@@H]3c4ccc(O)cc4C[C@@H](CCCCCCCCCS(=O)CCCC(F)(F)C(F)(F)F)[C@H]3[C@@H]1CC[C@@H]2O` (stereo partly specified) is 8.27 µM (active).

The nature of the next assay: qHTS of pediatric cancer cell lines to identify multiple opportunities for drug repurposing: Confirmatory screen for MG 63 (6-TG R) cells (AID 1347119). Further: nearly all actives have a fitted effect of over 55% in size.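 On activity change, negative = cytotoxicity: plate controls were DMSO neutral control for no effect and bortezomib for full effect.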 The following applies: MG-63 (6-TG resistant) osteosarcoma viability; series mostly up to 45.9 µM; activity change, negative = cytotoxicity: at the top concentration. An outline of the steps: as §1
Take `CN/C(=C\[N+](=O)[O-])NCCSCc1ccc(CN(C)C)o1`: the “activity change, negative = cytotoxicity” value is 10.3%.
On the same count and under the same terms, for `CN1C[C@H](C(=O)N[C@]2(C)O[C@@]3(O)[C@@H]4CCCN4C(=O)[C@H](Cc4ccccc4)N3C2=O)C[C@@H]2c3cccc4[nH]cc(c34)C[C@H]21` the value was -13.6%.
On the same count and under the same terms, for `NCCCNCCSP(=O)(O)O` the value was 6.09% [at 9.58 µM].
As for `C[n+]1cc2c3c(ccc2c2ccc4cc5c(cc4c21)OCO5)OCO3`, the Potency was 1.62 µM (active).

The nature of the next assay: qHTS of pediatric cancer cell lines to identify multiple opportunities for drug repurposing: Confirmatory screen for control Hh wild type fibroblast cells (AID 1347121). Further: nearly all actives have a fitted effect of over 70% in size.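 On activity, negative = cytotoxic: plate controls were DMSO for no effect and bortezomib for full effect.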 The following applies: viability qHTS; series mostly up to 45.9 µM; activity, negative = cytotoxic: at the top concentration. An outline of the steps: as §1
Regarding `CN1C[C@H](C(=O)N[C@]2(C)O[C@@]3(O)[C@@H]4CCCN4C(=O)[C@H](Cc4ccccc4)N3C2=O)C[C@@H]2c3cccc4[nH]cc(c34)C[C@H]21`, the “activity, negative = cytotoxic” value was -1.37%.
Same read-out and setting: the figure for `NCCCNCCSP(=O)(O)O` is 0.865% [at 9.58 µM].
On to `C[n+]1cc2c3c(ccc2c2ccc4cc5c(cc4c21)OCO5)OCO3`, for which the Potency is 4.56 µM (active).
For the molecule `Nc1nc(N)c2nc(-c3ccccc3)c(N)nc2n1`, the “activity, negative = cytotoxic” value was 11.7%.

Another assay in a line: qHTS of pediatric cancer cell lines to identify multiple opportunities for drug repurposing: Confirmatory screen for U-2 OS cells (AID 1347122). Further: nearly all actives have a fitted effect of over 65% in size.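 On activity change, negative = cytotoxicity: plate controls were DMSO for no effect and bortezomib for full effect.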 The following applies: U-2 OS osteosarcoma cell viability; series mostly up to 45.9 µM; activity change, negative = cytotoxicity: at the top concentration. An outline of the steps: as §1
In the case of `CN/C(=C\[N+](=O)[O-])NCCSCc1ccc(CN(C)C)o1`, the “activity change, negative = cytotoxicity” value is 15.8%.
For the molecule `CN1C[C@H](C(=O)N[C@]2(C)O[C@@]3(O)[C@@H]4CCCN4C(=O)[C@H](Cc4ccccc4)N3C2=O)C[C@@H]2c3cccc4[nH]cc(c34)C[C@H]21`, the molecule was classed as inactive.
With `C[n+]1cc2c3c(ccc2c2ccc4cc5c(cc4c21)OCO5)OCO3`, the Potency was 1.44 µM (active).
